Results as given in PubChem BioAssay AID493011 (Sanford-Burnham Center for Chemical Genomics, 2011).
Out of some 330,000 compounds screened, about 1,400 (0.42%) were called active.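 How the source made its calls: active means at least 40% inhibition at 20 µM here, with at most 30% in a related deaminase screen; inactive means the rest.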 Only a selection was taken, and actives are over-represented in it overall.

Biological target: DNA dC->dU-editing enzyme APOBEC-3A (Homo sapiens) (UniProt P31941)
Sequence (P31941 whole entry, looked up): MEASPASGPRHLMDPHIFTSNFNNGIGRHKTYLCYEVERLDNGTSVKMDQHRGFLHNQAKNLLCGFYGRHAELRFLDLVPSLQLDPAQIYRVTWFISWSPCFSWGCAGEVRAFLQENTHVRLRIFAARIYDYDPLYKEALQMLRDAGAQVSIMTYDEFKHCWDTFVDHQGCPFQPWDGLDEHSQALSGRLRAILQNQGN
Test: APOBEC3A ssDNA deaminase inhibitors, primary screen, selectivity assay for APOBEC3G inhibitor project, biochemical, FAM/TAMRA oligo cleavage fluorescence (AID 493011);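 further: plate controls were A3A with DMSO for no effect and wells lacking A3A enzyme for full effect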
Settings: recombinant A3A, FAM/TAMRA ssDNA deamination fluorescence; at 20 µM; hits give high values

inhibition, inactive:
CC[C@]1(C(=O)OC)[C@H]2C(=O)N(C)C(=O)[C@H]2[C@H]2CN(C)C(=NCc3ccccc3)N21 2.1%, CC(C)CCN1CCC(C)(NC(=O)c2ccccc2)C1=O (stereo not drawn) 0.313%, CSc1ccc(/C=C2\NC(=O)NC2=O)cc1 -4.33%, CCC(=O)N(CCc1ccccc1)Cc1cc2cc(C)ccc2[nH]c1=O -6.3%, O=C(COC(=O)/C=C/c1ccc(Br)o1)Nc1cccc(S(=O)(=O)N2CCOCC2)c1 16.5%, CCCc1cc(=O)[nH]c(SCc2ccc(C#N)cc2)n1 -3.79%, CCc1nnc(NC(=O)CCC(=O)N2CCN(c3cc(C)ccc3C)CC2)s1 -1.97%, COc1ccc(C)cc1NC(=O)CN1c2cccc3cccc(c23)S1(=O)=O -2.73%, Cc1ccc(C(=O)NC(=S)Nc2ccc3[nH]c(=O)[nH]c3c2)cc1C -1.4%, Cc1ccc(N(Cc2ccccc2O)C(=O)c2ccccc2F)cc1 3.92%, Cc1ccc(NC(=O)CSCC(=O)Nc2sccc2C#N)cc1 -0.813%, Cc1ccccc1NC(=O)CN1C(=O)N/C(=C\c2cccn2-c2cccc(C(=O)O)c2)C1=O 93.1%, COc1ccccc1CNC(=O)C1CCN(S(C)(=O)=O)CC1 3.64%, CCc1ccc(NC2Nc3cc(C)nn3S2)cc1 (stereo not drawn) -0.183%, CC(C)Cc1ccc(C(C)C(=N)N)cc1 (stereo not drawn) 2.27%, CCOc1cccc(OCCCOc2cccc3cccnc23)c1 0.036%, O=C(Nc1ccc(Cl)cc1)Nc1ccc(Oc2cccnc2)nc1 -3.23%, COc1ccc(Cc2nnc(NC(=O)c3cc(OC)c(OC)c(OC)c3)s2)cc1OC 6.64%, O=C1C2C3C=CC(C4CC34)C2C(=O)N1/N=C/c1ccc(-c2ccccc2[N+](=O)[O-])o1 (stereo not drawn) -4.49%, Cc1cc(C)cc(Oc2c(C(F)(F)F)oc3cc(OCC(=O)O)ccc3c2=O)c1 9.37%, COc1cccc([C@H](O)Cn2cc(-c3ccc(CON=C(C)C)cc3)nn2)c1 2.45%, COc1ccccc1CNC(=O)C1CCN(C(=O)[C@@H]2Cc3ccccc3CN2)CC1 -2.15%, Cc1cccc(N2CCN(C(=O)COCc3cc(-c4ccc5c(c4)OCO5)on3)CC2)c1C -0.313%, COc1ccc(C2C3=C(OC(C)=O)c4ccccc4C3=Nc3c2c(=O)n(C)c(=O)n3C)cc1 (stereo not drawn) -1.29%, CC(C)(CSc1nncn1/N=C/c1ccco1)NS(=O)(=O)c1ccc(Cl)cc1 5.18%, Cc1sc2nc(CSCC(=O)NC3CCCCC3)[nH]c(=O)c2c1C -2.29%, COc1ccc(C(=O)NC2(C(F)(F)F)NC(=O)N(CCCc3ccccc3)C2=O)c(OC)c1OC (stereo not drawn) 1.49%, COc1ccccc1CN1CCN(C(c2ccccc2)c2ccccc2)CC1 -1.76%, O=C(COc1ccccc1)Nc1ccc(N2CCN(C(=O)c3cccs3)CC2)cc1 3.22%, Cc1nnc(CN(C)Cc2cn[nH]c2-c2ccc(-c3ccccc3)cc2)o1 1.98%, N#Cc1ccsc1NC(=O)CN1CCCCC1 -2.27%, CCS(=O)(=O)C1=NSC2=NC(=O)/C(=C\c3ccc(OS(=O)(=O)c4ccccc4)cc3)C(=N)N21 -0.304%, CCCC(=O)Nc1cccc(NC(=S)NC(=O)C(C)Oc2ccc(Cl)cc2Cl)c1 (stereo not drawn) 1.55%, Nc1ccc(C(=O)NCc2ccccc2)cc1 5.23%, C/C=C(/C)C(=O)OC1Cc2c(ccc3ccc(=O)oc23)OC1(C)C (stereo not drawn) -4.35%, CN1CCN(S(=O)(=O)c2cccc(C(=O)Nc3sccc3C#N)c2)CC1 0.346%, CC(C)CNC(=O)CC(c1ccccc1)c1c(O)ccc2ccccc12 (stereo not drawn) -1.51%, CC1CCCCC1NC(=O)CSc1nnc(N)s1 (stereo not drawn) -0.077%, CC(CNC(=O)c1ccc(Br)o1)NC(=O)c1ccc(Br)o1 (stereo not drawn) 2.21%, Cc1noc(C)c1S(=O)(=O)N(C)C[C@H]1Oc2ccc(NC(=O)C3CC3)cc2C(=O)N([C@H](C)CO)C[C@@H]1C -2.35%, CC(=O)N/C(=N/c1nc(C)cc(C)n1)Nc1ccc(F)cc1F -1.6%, CCc1ccc(S(=O)(=O)Nc2cc3c(cc2N2CCCCC2)n(C)c(=O)c(=O)n3C)cc1 -6.54%, CCN1C(=O)N[C@@H](c2ccccc2)C(C(=O)OC)=C1C 4.12%, O=C(O)C(F)(F)C(NCc1ccccc1)c1ccccc1 (stereo not drawn) -9.23%, CCN(C(=O)COc1cccnc1[N+](=O)[O-])C1CCS(=O)(=O)C1 (stereo not drawn) 0.474%, CCCc1nnc(SCC(=O)Nc2ccc(C(=O)OCC)cc2)o1 -2.03%, CC1(C)Oc2ccc3ccc(=O)oc3c2/C(=N/O)C1=O -5.21%, Cc1cc(=O)[nH]c(SCc2cccc(F)c2)n1 -0.614%

inhibition, active:
COc1cccc(NC(C)=[N+](C)CCNS(=O)(=O)c2ccc(Cl)cc2)c1 52.2%, CCNC(=O)COC(=O)CCNC(=O)c1cccc(C)c1 82.3%, CC(/C=C/c1ccccc1)=N\NC(=O)C1CC1(C)c1ccccc1 (stereo not drawn) 59.5%, CCCc1nc(-c2cc3cc(C)ccc3[nH]c2=O)no1 40.2%, CCN1C(=NCc2ccc(OC)cc2)N[C@@H](CCc2ccccc2)[C@H](C(=O)NCc2ccc(OC)cc2)[C@H]1C 49.6%, C[N+](C)(C)CCNC(=O)c1cc[n+](Cc2ccccc2)c(/C=N/O)c1 77.9%, S=C(Nc1cccnc1)Nc1ccccn1 63.4%, CCCN1C2=C(C(=O)CCC2)C(c2ccc(O)c(Br)c2)C2=C1CCCC2=O 68.9%, O=C(N/N=C\c1cccnc1)c1cc(-c2ccccc2)nc2c(Cl)cccc12 43.3%, COC(=O)C1=C(C)N(Cc2ccccc2)C(=NCCCOC(C)C)N[C@H]1c1ccccc1 45.5%
